Measured values published in the supplement of paper PMC10338343.
± gives the standard deviation.

Tested on: MILI (PIWIL2) piRISC loaded with L1MC piRNA (26 nt)
Assay: pre-steady-state target cleavage rate (min^-1); guide: L1MC piRNA 5'p-UAACUAAAUACUAUGCAAGCUGUAGG; MIWI and MILI are mouse PIWI proteins and EfPiwi is from a freshwater sponge; tags in brackets are library labels; higher = faster piRNA-guided slicing of the target
Conditions: auxiliary factor: 500 nM mouse GTSF1
Experimental: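 Cleave-'n-Seq: a library of target RNAs (target site embedded in constant flanks, ACAGCATTCCGCGTTAGTGATATCCG... 5' flank; DNA-blocked outside the site) at 0.1 nM was incubated with 1 nM active mouse MILI or MIWI piRISC (synthetic 5'-monophosphorylated piRNA guide) with or without 500 nM mouse GTSF1 at 33 °C for 1 min to 16 h. Uncleaved targets were sequenced and normalised to non-target controls, and the pooled three trials were fitted to a burst-and-steady-state model to give the pre-steady-state cleavage rate (min^-1; k3 is constrained to at most 1e-4). Sequence is the target site only; target names encode pairing extent (gX:gY) and contiguous / 1-mismatch / 2-mismatch / bulge geometry. Fits with R² ≤ 0 are excluded.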

Sequence	pre-steady-state target cleavage rate
UCCUGGAUGUGCUAGCAAAGUAUUUAGUUA	0.0105 ± 0.0034
UCCUGCUACAGCUUGCUUAGUAUUUAGUAA	0.119 ± 0.015
UCCUGGAUGUCGAACCAUAGAAUUUAGUUA	< 0.0001
UCCUGGUACACUUGCAUAGUAUUUAGUUA	0.188 ± 0.024
UCCUGGAUGUGCUUGCAUAGCAUUUAGUUA	0.0436 ± 0.012
UCCUGGUACAGCAUGCAUAGUUUUUAGUUA	0.038 ± 0.015
UCCUGGUACAGCUUGCAUAGUAAAAACAAA	0.0104 ± 0.0051
UCCUGCUACACCUUGCAUUGUAUUUAGUUA	0.151 ± 0.014
UCCUGGAUGUCCCUGCAUAGUAUUUAGUUA	0.085 ± 0.014
UCCUGGUACACCUUGCAUAGUAUAUAGUUA	0.311 ± 0.059
UCCUGGUACAGGUUGCAUAGUAUUAAGUUA	0.326 ± 0.072
UCCUGGUACCAGCUUGCAUAGUAUUUAGUUA	0.276 ± 0.043
UCCUGCUACAGCUUGCUUAGUAAUUAGUUA	0.18 ± 0.018
UCCUGGAUGUCCUUGCAUAGUUUUUACUUA	0.00658 ± 0.0044
UCCUGGAUGUGCUUACAUAGUAUUUAGUUA	0.122 ± 0.015
UCCUGCUACAGGUUGCAUUGUAUUUAGUUA	0.141 ± 0.019
UCCUGGAUCAGCUUGCAUAGUAGUUAGUUA	0.201 ± 0.016
UCCUGGAACAGCUUGGUUAGUAUUUAGUAA	0.188 ± 0.035
UCCUCCUACAGCUUGCUAGUAUUUAGUUA	0.037 ± 0.013
UCCUGCUACUGCUUGCAUAGUAAUUAGUUA	0.175 ± 0.023
UCCUGGAUGAGGUAGCAUAGUAUUUAGUUA	0.0611 ± 0.0091
UCCUGCUUGAGCUUGCAUAGUAUUUAGAAA	0.148 ± 0.027
UCCUGGAACAGCUUGCAAAGUAUUUACAAA	0.0328 ± 0.01

Same assay, conditions: auxiliary factor: none (no GTSF1)

Sequence	pre-steady-state target cleavage rate
UCCUGGAUGUGCUAGCAAAGUAUUUAGUUA	0.00469 ± 0.0015
UCCUGCUACAGCUUGCUUAGUAUUUAGUAA	0.00316 ± 0.0023
UCCUGGUACACUUGCAUAGUAUUUAGUUA	0.00665 ± 0.0026
UCCUGGUACAGCAUGCAUAGUUUUUAGUUA	0.00749 ± 0.0033
UCCUGCUACACCUUGCAUUGUAUUUAGUUA	0.0123 ± 0.004
UCCUGGAUGUCCCUGCAUAGUAUUUAGUUA	0.00467 ± 0.0023
UCCUGGUACAGGUUGCAUAGUAUUAAGUUA	0.00893 ± 0.0037
UCCUGGUACCAGCUUGCAUAGUAUUUAGUUA	0.00866 ± 0.0047
UCCUGCUACAGCUUGCUUAGUAAUUAGUUA	0.00332 ± 0.0026
UCCUGGAUGUGCUUACAUAGUAUUUAGUUA	0.0117 ± 0.0028
UCCUGCUACAGGUUGCAUUGUAUUUAGUUA	0.0103 ± 0.0026
UCCUGGAUCAGCUUGCAUAGUAGUUAGUUA	0.00826 ± 0.0022
UCCUGGAACAGCUUGGUUAGUAUUUAGUAA	0.00709 ± 0.0024
UCCUCCUACAGCUUGCUAGUAUUUAGUUA	0.00462 ± 0.0021
UCCUGCUACUGCUUGCAUAGUAAUUAGUUA	0.00358 ± 0.0023
UCCUGGAUGAGGUAGCAUAGUAUUUAGUUA	0.00664 ± 0.0022
